# Source: PubChem BioAssay (NCATS)
# Results filed as inconclusive are left out. A number with no mark means an inactive call. Active and inactive are the calls of the source. Calls come from the whole dose curve; as a rule, active = well fitted inhibition curve with a large enough effect; inconclusive = small, poorly fitted or top-dose-only effect; inactive = flat fitted curve, though single readings scatter.
# Legend:
# CRL-7250 = normal cell line; assay: Cytotoxic Profiling of Annotated Libraries Using Quantitative High-Throughput Screening (AID 1296008); conditions: Five cell lines viability, CellTiter-Glo ATP luminescence, 48-72 h; max response: hits give low values; note: nearly all actives have a fitted effect of over 60% in size
# Summary of the method: (§1)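 Cytotoxicity was measured as CellTiter-Glo ATP luminescence, read after 10 min at room temperature. Compound treatment of the cells lasted 48 or 72 hr at 37 degrees Celsius in a qHTS format.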
# HEK293 = assay: as above; conditions: Five cell lines viability, CellTiter-Glo ATP luminescence, 48-72 h; max response: hits give low values
# Summary of the method: as §1
# % is set by controls: 0 for no effect and ±100 for the full control effect; potency is the fitted concentration of half-maximal effect.
structure (smiles),measurement,setting,value
CC1CCC2(C=O)C(CO)=CCCC2C1(C)CC(=O)O (stereo not drawn),max response,CRL-7250,1.72%
same,max response,HEK293,-8.27%
C=C[C@H]1[C@H](O[C@@H]2O[C@H](CO)[C@@H](O)[C@H](O)[C@H]2O)OC=C(C(=O)OC)[C@H]1CC(=O)O,max response,CRL-7250,-13.3%
same,max response,HEK293,3.67%
Cc1noc(=O)c2ccc(NC(=O)C(O)(CC(C)(C)c3cccc4c3OCC4)C(F)(F)F)cc12 (stereo not drawn),max response,CRL-7250,3.52%
same,max response,HEK293,-10.8%
CC1=C(CO)C(=O)O[C@@H]([C@@H](C)[C@H]2CC[C@H]3[C@@H]4C[C@H]5O[C@]56[C@@H](O)C=CC(=O)[C@]6(C)[C@H]4CC[C@]23C)C1,Potency,CRL-7250,3.99 µM (active)
same,Potency,HEK293,1.12 µM (active)
C[C@@H]1CN(Cc2ncccn2)C[C@H]1c1nc2c(cnn2C2CCOCC2)c(=O)[nH]1,max response,CRL-7250,1.7%
same,max response,HEK293,-4.3%
CC(=O)c1c(O)cc(O[C@@H]2O[C@H](CO)[C@@H](O)[C@H](O)[C@H]2O)cc1O,max response,CRL-7250,-2.16%
same,max response,HEK293,1.76%
CC(=O)O[C@@H]1[C@@H](CO)O[C@@](CO)(O[C@H]2O[C@H](COC(=O)/C=C/c3ccccc3)[C@@H](O)[C@H](O)[C@H]2O)[C@H]1O,max response,CRL-7250,-0.112%
same,max response,HEK293,0.799%
C/C1=C\CCC(C)CCO[C@@H]2O[C@H](CO[C@@H]3OC[C@H](O)[C@H](O)[C@H]3OC1=O)[C@@H](O)[C@H](O)[C@H]2O (stereo partly drawn),max response,CRL-7250,-2.22%
same,max response,HEK293,2.77%
CC1=CC(=O)CC(C)(C)C1/C=C/C(C)O[C@@H]1O[C@H](CO)[C@@H](O)[C@H](O)[C@H]1O[C@@H]1OC[C@](O)(CO)[C@H]1O (stereo partly drawn),max response,CRL-7250,-0.149%
same,max response,HEK293,1.02%
COc1cc(/C=C/C(=O)O[C@H]2[C@H](O)[C@@H](CO)O[C@@]2(CO)O[C@H]2O[C@H](CO)[C@@H](O)[C@H](O)[C@H]2O)ccc1O,max response,CRL-7250,3.83%
same,max response,HEK293,0.588%
NC(=O)C(CCC(F)(F)F)N(Cc1ccc(-c2ncon2)cc1F)S(=O)(=O)c1ccc(Cl)cc1 (stereo not drawn),max response,CRL-7250,-7.08%
same,max response,HEK293,-83.5%
CC/C=C\CC1C(=O)C=CC1(CCCCCCCC(=O)O)OC(C)=O (stereo not drawn),max response,CRL-7250,-0.322%
same,max response,HEK293,2.73%
CC1CCCCN1S(=O)(=O)c1ccc(N2CCCC2=O)cc1 (stereo not drawn),max response,CRL-7250,-8.63%
same,outcome,HEK293,inactive
C=C1C(=O)OC2CC(C)=C(C(C)CCCO)C(O)C12 (stereo not drawn),outcome,CRL-7250,inactive
same,max response,HEK293,-3.2%
CC(=O)N1CCN(Cc2ccc([C@H](C)Nc3nccc(N4C(=O)OC[C@@H]4C(C)C)n3)cc2)CC1,Potency,CRL-7250,0.92 µM (active)
same,max response,HEK293,-108%
CC(C)(O)/C=C/C1=CC(=O)[C@@](C)(O)C[C@H]1O,max response,CRL-7250,-5.51%
same,max response,HEK293,-6.16%
C=CC1(C)C=C2CCC3C(C)(C)C(O[C@@H]4O[C@@H](CO)[C@H](O)[C@H]4O)CCC3(C)C2CC1O[C@@H]1O[C@H](C)[C@H](O)[C@H](O)[C@H]1O (stereo partly drawn),max response,CRL-7250,-0.496%
same,max response,HEK293,-0.0102%
CC(C)CC1NC(=O)C2CC3(O)c4ccccc4NC3N2C1=O (stereo not drawn),max response,CRL-7250,-2.34%
same,max response,HEK293,2.06%
C=C[C@H]1[C@H](O[C@@H]2O[C@H](CO)[C@@H](O)[C@H](O)[C@H]2O)OC=C(C(=O)OC)[C@H]1C/C=C(/C=O)[C@@H]1C(C(=O)OC)=CO[C@@H](O[C@@H]2O[C@H](CO)[C@@H](O)[C@H](O)[C@H]2O)[C@@H]1C=C,max response,CRL-7250,-8.61%
same,max response,HEK293,-29.3%
COC(=O)C1=COC(OC2OC(CO)C(O)C(O)C2O)C2C1C=CC2(O)CO (stereo not drawn),outcome,CRL-7250,inactive
same,max response,HEK293,-11.3%
C=C(C(=O)O)C1CCC2(C)CCC(O)C(=C)C2C1 (stereo not drawn),max response,CRL-7250,-9.49%
same,max response,HEK293,-0.847%
CC1(C)CC[C@]2(C(=O)O[C@@H]3O[C@H](CO)[C@@H](O)[C@H](O)[C@H]3O)CC[C@]3(C)C(=CCC4[C@@]5(C)CC[C@H](O[C@@H]6O[C@H](C(=O)O)[C@@H](O)[C@H](O)[C@H]6O)C(C)(C)C5CC[C@]43C)C2C1 (stereo partly drawn),max response,CRL-7250,0.241%
same,max response,HEK293,-5.49%
CC(C)c1ccc2c(c1)C(=O)CC1[C@@](C)(C(=O)O)CCC[C@]21C (stereo partly drawn),max response,CRL-7250,2.88%
same,max response,HEK293,3.51%
Cc1cc(C)cc(C(=O)NOCCCCCC(=O)NO)c1,Potency,CRL-7250,8.2 µM (active)
same,Potency,HEK293,1.64 µM (active)
